# Assay outcomes deposited in PubChem BioAssay by National Center for Advancing Translational Sciences (NCATS).
# Sampled rows, rich in hits. Any-hit rate of the full collection: about 8.7%.
# Sfp inh: Sfp phosphopantetheinyl transferase inhibition | Q9F4F7 | Potency, µM, for the others: largest response in the series, negative = inhibition, hits mostly inhibitors | 3.5% of 310,000 active | Biochemical Sfp PPTase activity, qHTS;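 note: the enzyme is Sfp with the accession as filed and its product quenches rhodamine fluorescence; 0% = enzyme reaction without inhibitor and -100% = no enzyme wells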
#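 Sfp 15 nM + cpd, 15 min RT; start w/ rhodamine-CoA 5 uM, BHQ-2-YbbR 12.5 uM (final); 50 mM Hepes pH 7.6, 10 mM MgCl2, 0.01% NP-40, 0.01% BSA; read 525/598 nm at 0 and 30 min.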
# ALOX12 inh: inhibitors of human 12S-lipoxygenase ALOX12 | purified 12hLO, xylenol orange hydroperoxide absorbance | Potency, µM (doses to about 108 µM), for inactives: at the top dose activity change, negative = inhibition, hits mostly inhibitors | 1.1% of 580,000 active | AID 1671190; note: % is set by controls: 0 for no effect and ±100 for the full control effect
#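 Purified human 12hLO (150 nM final) in 25 mM Hepes, 0.01% Triton X-100, pH 7.0 was preincubated 15 min at room temperature with compound. Then 40 uM arachidonic acid was added, 30 min. Hydroperoxide was read by Fe-XO absorbance ratio 573/405 nm.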
# JMJD2A Tudor inh: JMJD2A Tudor domain (human) inhibition | O75164 | AlphaScreen JMJD2A-Tudor / H3K4me3 peptide binding | Potency, µM (series often up to 114 µM), inactives show top-dose activity change, negative = inhibition, hits mostly inhibitors | 4.4% of 390,000 active; note: % is set by controls: 0 for no effect and ±100 for the full control effect; nearly all actives have a fitted effect of over 50% in size
# BAZ2B block: BAZ2B (human) inhibition | Q9UIF8 | AlphaScreen BAZ2B-H3K14Ac peptide displacement | Potency, µM (top dose mostly 114 µM), without a hit: top-dose activity change, negative = inhibition, hits mostly inhibitors | 4.4% of 360,000 active; note: % is set by controls: 0 for no effect and ±100 for the full control effect; nearly all actives have a fitted effect of over 60% in size
#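 Complex of BAZ2B and biotin-H3K14Ac (50 nM apiece) forms over 30 min at RT, then faces library compounds up to 110 uM for another 30 min; AlphaScreen beads added, 20 min dark incubation, luminescence read.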
# G9a inh: G9a (human) methyltransferase inhibition | Potency, µM (highest dose often 102 µM), inactives show at the highest dose activity, negative = inhibition, actives largely listed as inhibitors | 8.8% of 350,000 active | AID 504332 | G9a H3K9 monomethylation, AlphaScreen, 2 h | Q96KQ7; note: % is set by controls: 0 for no effect and ±100 for the full control effect; nearly all actives have a fitted effect of over 75% in size
# Target sequence (Q96KQ7 913-1193 limits assumed): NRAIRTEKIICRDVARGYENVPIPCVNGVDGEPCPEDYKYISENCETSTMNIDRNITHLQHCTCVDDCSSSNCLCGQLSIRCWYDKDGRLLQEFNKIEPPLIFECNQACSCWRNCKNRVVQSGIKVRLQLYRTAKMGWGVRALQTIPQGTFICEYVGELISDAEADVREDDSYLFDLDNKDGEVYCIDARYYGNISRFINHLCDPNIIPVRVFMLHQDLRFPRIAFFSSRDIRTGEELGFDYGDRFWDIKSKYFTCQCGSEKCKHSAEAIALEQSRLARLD
#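 Using a bead-based AlphaScreen, monomethylated H3K9 product from 2 h room-temperature reactions (G9a 20 nM, peptide 500 nM, SAM 20 uM) was detected with 0.5 ug/mL rabbit anti-H3K9me1 antibody.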
# HP1b binding inh: inhibitors of HP1-beta chromodomain binding to methylated histone tails | AlphaScreen HP1-beta / biotin-H3K9me3 peptide binding | Potency, µM (highest dose often 114 µM), inactives show at the highest dose activity change, negative = inhibition, most hits filed as inhibitors | P83916 | 0.56% of 390,000 active; note: nearly all actives have a fitted effect of over 70% in size
# Target sequence (P83916 whole entry, looked up): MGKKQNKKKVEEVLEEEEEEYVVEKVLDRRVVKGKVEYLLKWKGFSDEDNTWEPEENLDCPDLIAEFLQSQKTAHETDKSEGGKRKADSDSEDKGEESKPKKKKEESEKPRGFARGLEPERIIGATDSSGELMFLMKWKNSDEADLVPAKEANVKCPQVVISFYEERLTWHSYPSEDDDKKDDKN
#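 HP1-beta protein (50 nM final) preincubated 30 min at room temperature with biotinylated H3(1-18)K9me3 peptide (50 nM) in PBS pH 7.4, 0.01% Tween-20, then compound added for 30 min. AlphaScreen streptavidin donor/nickel chelate acceptor beads (10 ug/mL final), 30 min dark, luminescence read.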
# The depositor's hits bear a star; ? = inconclusive; nt = no result given; ! = not active in a repeat; [ ] = another dose, or the depositor's remark. Calls come from the whole dose curve; as a rule, active = well fitted curve in the direction sought with a large enough effect; inconclusive = small, poorly fitted or top-dose-only effect, or another doubt; inactive = no such curve, though single readings can be large; an effect the other way counts as inactive or inconclusive. Potency is the fitted concentration of half-maximal effect.
SMILES,Sfp inh,ALOX12 inh,JMJD2A Tudor inh,BAZ2B block,G9a inh,HP1b binding inh
Cc1ccc2[nH]c3c(NCc4ccco4)ncnc3c2c1,-10.1%,-15.6%,-33.3%,?,50.1µM*,-13.1%
COC(=O)CSC1=C(C#N)C(c2ccccc2)CC(=O)N1 (stereo unspecified),?,18.1%,-11.0%,5.0%,-9.0%[12.7 µM],31.4%
c1cc(OCCCN2CCCCC2)ccc1CN1CCCCC1,5.0%,-28.4%,-9.9%,-15.6%,5.7%,15.2%
CCOC(=O)c1c(C)n(-c2ccc(C)cc2)c2ccc(OCC(O)CNCC3CCCO3)cc12 (stereo unspecified),44.7µM*,nt,12.6µM*,28.2µM*,15.8µM*,?
CCN(CC)c1ccc(NC(=O)c2cccc(F)c2)c(C)c1,9.5%,?,?,-10.1%[57.1 µM],28.2µM*,-17.4%
N=C1/C(=C/c2ccc(Br)o2)C(=O)N=C2SC(CC(=O)N3CCCC3)=NN12,8.9%,-8.8%,?,50.1µM*,?,9.6%
CC1(O)CC(c2ccc(Cl)cc2)=NN1C(=O)c1ccc([N+](=O)[O-])cc1 (stereo unspecified),17.4%,?,-24.1%[11.4 µM],14.1µM*,?,?
Cc1ccc(NCc2cccnc2)c(Br)c1,-25.8%,?,3.16µM*,79.4µM*,14.1µM*,?
Cc1cccc(OCC(=O)N2CCC3(CC2)NC(=O)N(c2ccc(F)cc2)N3)c1,nt,4.47µM*,nt,nt,nt,nt
CC(C[N+](C)(C)C)OC(=O)c1ccc2c(c1)OCO2 (stereo unspecified),nt,25.1µM*,nt,nt,nt,nt
COc1ccc(-c2noc([C@@H]3C[C@@H](O)CN3Cc3ccc(CO)o3)n2)cc1,nt,44.7µM*,nt,nt,nt,nt
Cc1[nH]c2ccccc2c1/C=N/Nc1ccccn1,?,-7.6%,nt,35.5µM*,?,nt
CCN1CCSc2ccc(C(=O)NCc3ccccc3Br)cc21,12.6%,?,-23.2%,?,-1.0%,19.9%
N[C@@H](Cc1cnc[nH]1)C(=O)N1CCC2(CC1)Nc1ccccc1NC2=O,nt,157.2%,nt,nt,nt,nt
O=C(Nc1cccc(F)c1)C1CCN(C(=O)c2ncn3c2COC(c2ccccc2)C3)CC1 (stereo unspecified),nt,-6.6%,nt,nt,nt,nt
CCN1CCSc2ccc(C(=O)NCc3ccccc3F)cc21,-27.0%,?,?,2.6%,nt,-4.0%
O=C(CCCc1ccccc1)NCCc1noc(-c2cccnc2)n1,nt,17.2%,nt,nt,nt,nt
O=C(CSc1cn[nH]n1)Nc1nc2ccccc2s1,34.9%,-5.1%,-13.4%,-0.6%,39.8µM*,33.7%
N#C/C(=C\c1cccn1-c1cccc(Br)c1)c1ccccc1,nt,-23.6%,nt,nt,nt,nt
CSCc1ccc(C(=O)Nc2ccc(F)cc2)o1,nt,-2.3%,nt,nt,nt,nt
COc1ccc(C(=O)CSc2nnc(-c3ccco3)c(-c3ccco3)n2)cc1,8.91µM*,20µM*,22.4µM*,20µM*,8.91µM*,?
COc1cc2c(cc1Cl)/C(=C\CCN(C)C)c1ccccc1S2,-18.0%,?,?,?,?,?
CCOC(=O)C1CCN(c2nc3ccccc3n3c(=O)n(CC(=O)Nc4ccc(C#N)cc4)nc23)CC1,nt,4.3%,nt,nt,nt,nt
CCOc1ccccc1OCCCNCc1ccco1,-0.9%,?,28.2µM*,-10.9%,?,?
C=CCOC(=O)C1=C[C@H](c2cn(C(C)=O)c3ccccc23)C[C@H](OCc2ccc(CO)cc2)O1,10.5%,39.8µM*,?,-35.2%,0.7%[12.7 µM],16.2%
SMILES,Sfp inh,ALOX12 inh,JMJD2A Tudor inh,BAZ2B block,G9a inh,HP1b binding inh
COC(=O)c1[nH]c(C)c(/C(O)=C2\C(=O)C(=O)N(CCN(C)C)C2c2cccs2)c1C (stereo unspecified),4.8%,-4.3%,-15.0%,2.7%,-16.7%,33.0%
CC(=O)c1cccc(NC(=S)N2CCN(S(=O)(=O)c3ccc(F)cc3)CC2)c1,-19.7%,13.6%,-2.6%,-13.5%,28.2µM*,14.2%[57 µM]
O=C(NCCc1csc(-c2cccnc2)n1)C1CC2(CCNCC2)CN1 (stereo unspecified),nt,48.2%,nt,nt,nt,nt
CCC(=O)Nc1ccc(C(=O)COC(=O)c2nc3nccc(C)n3n2)cc1,nt,53.6%,39.8µM*,10µM*,4.9%[12.7 µM],?
Cc1ccc(C)c2[nH]c(=O)c(C(c3nnnn3CCc3ccccc3)N3CCOCC3)cc12 (stereo unspecified),7.2%,11.5%,-7.2%,14.5%,-13.0%[59 µM],20.8%
CCn1nc(C)c(/C=N/NC(=O)c2ccc3c(c2)c(C)c(C)n3Cc2ccccc2)c1C,-10.1%,4.1%,35.5µM*,?,?,-16.1%
Cn1cccc1CNC(=O)C1c2ccccc2C(=O)N(Cc2ccccc2)C12CCCC2 (stereo unspecified),nt,36.7%,nt,nt,nt,nt
COc1ccc(Cc2nn3c(Cn4nnc5ccccc54)nnc3s2)cc1,15.8µM*,3.6%,89.1µM*,-38.4%,1.58µM*,?
COc1ccc(C(=O)C2CCCN(Cc3cc(C)c(O)c(C)c3)C2)c(OC)c1 (stereo unspecified),11.9%,3.9%,-15.8%,0.3%,nt,7.6%
Cc1cc(-c2n[nH]c(=S)n2/N=C/c2ccc(C)o2)n[nH]1,-14.8%,1.3%,3.16µM*,-28.9%,7.94µM*,?
CCN(CC)C(=O)Cn1cnc2c1c(=O)n(C)c(=O)n2C,6.6%,?,-4.6%,-1.8%,56.2µM*,15.1%
Cn1c2ccccc2c2nnc(SCCN3CCOCC3)nc21,-12.7%,-5.2%,-12.4%,-0.7%,50.1µM*,62.7%
Cc1oc(-c2ccc(Cl)cc2)cc1-c1nn2c(-c3ccco3)nnc2s1,-23.5%,nt,nt,35.5µM*,?,nt
Cc1ccc(C2Cn3nnc(-c4nc(C5CCCCC5)no4)c3CO2)c(C)c1 (stereo unspecified),nt,56.6%,nt,nt,nt,nt
Cc1ccccc1Nc1nc(CSc2nnc(-c3ccoc3C)n2C)cs1,20µM*,-21.3%,-33.7%,?,39.8µM*,3.2%
O=C(CNC(=O)c1ccc(Br)o1)NCc1ccc(Cl)cc1Cl,10.0%,54.1%,-11.7%,-15.5%,8.0%,37.8%
CSc1n[nH]c(/N=C/c2oc(O)c3ccccc23)n1,-4.6%,-13.6%,-16.7%,?,20µM*,52.7%
CN(CC(=O)NC(C)(C)C)Cc1ccc(C#N)cc1,nt,49.0%,nt,nt,nt,nt
O=C(C1=C(O)C(=O)N(CC2CCCO2)C1c1ccc(Cl)cc1)c1ccco1 (stereo unspecified),14.3%,?,-28.5%,-3.4%,1.1%[59 µM],9.5%
O=c1[nH]c(=S)c2ncn(-c3ccccc3)c2[nH]1,17.8µM*,?,14.1µM*,?,25.1µM*,-6.9%
